Values joined by “and” are separate entries in the source; they are usually repeats but may differ in a detail not shown here. Equal entries are not always repeated. Screen size: about 5,500 compounds; about 2,000 (36%) were called active. Another 18% or so got no clear call; they are omitted. Rule as the data show it: active = normalized growth mostly below about 0.91 (no sharp cut-off); inconclusive = no clear call, values can overlap the other calls; inactive = mostly above about 0.92. This is one part of the list.
Assay: chemical genetic growth profiling, strain panel (AID 1159580);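 also: tested at 20 µM; growth read once vehicle control cultures reached saturation at 30 °C; 1 = growth at the plate median or of vehicle wells; lower values mean less growth of the strain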
Details: S. cerevisiae deletion strains, growth OD

Measured: normalized growth

COc1ccc2c(c1OC)C(=O)O[C@H]2[C@H]1c2cc3c(cc2CCN1C)OCO3
inactive: locus YAL013W, strain DEP1, hits give low values 0.997 | locus YAL021C, strain ccr4, hits give low values 0.987 | locus YAL026C, strain drs2, hits give low values 1.01 | locus YAL030W, strain snc1, hits give low values 1 | locus YBL061C, strain skt5, hits give low values 0.997 | locus YBR009C, strain hhf1, hits give low values 1.01 | locus YBR021W, strain FUR4, hits give low values 1 | locus YBR023C, strain chs3, hits give low values 0.988 | locus YBR171W, strain sec66, hits give low values 0.988 | locus YBR229C, strain ROT2, hits give low values 1.01 | locus YBR231C, strain swc5, hits give low values 1 | locus YBR279W, strain paf1, hits give low values 0.995 | locus YCL011C, strain gbp2, hits give low values 1 | locus YCL016C, strain dcc1, hits give low values 1 | locus YCL029C, strain bik1, hits give low values 1.02 | locus YCL061C, strain MRC1, hits give low values 1 | locus YCL069W, strain vba3, hits give low values 1 | locus YCR088W, strain abp1, hits give low values 1.01 | locus YDL005C, strain med2, hits give low values 0.997 | locus YDL035C, strain GPR1, hits give low values 1 | locus YDL040C, strain nat1, hits give low values 0.991 | locus YDL074C, strain BRE1, hits give low values 1.01 | locus YDL101C, strain DUN1, hits give low values 1.02 | locus YDL134C, strain PPH21, hits give low values 1 | locus YDL185W, strain tfp1, hits give low values 1 | locus YDL192W, strain arf1, hits give low values 1.01 | locus YDR001C, strain nth1, hits give low values 0.999 | locus YDR069C, strain doa4, hits give low values 1 | locus YDR101C, strain arx1, hits give low values 1 | locus YDR137W, strain rgp1, hits give low values 0.988 | locus YDR150W, strain NUM1, hits give low values 1 | locus YDR159W, strain sac3, hits give low values 0.989 | locus YDR162C, strain NBP2, hits give low values 0.966 | locus YDR195W, strain ref2 0.998 | locus YDR297W, strain sur2, hits give low values 1 | locus YDR318W, strain mcm21, hits give low values 1.01 | locus YDR334W, strain swr1, hits give low values 1 | locus YDR335W, strain msn5, hits give low values 0.989 | locus YDR388W, hits give low values 1.01 | locus YDR392W, strain spt3, hits give low values 0.928 | locus YDR502C, strain sam2, hits give low values 1 | locus YEL003W, strain gim4, hits give low values 0.998 | locus YEL037C, strain rad23, hits give low values 0.99 | locus YEL061C, strain CIN8 (second series), hits give low values 0.991 | locus YEL061C, strain CIN8, hits give low values 0.991 | locus YER015W, strain faa2, hits give low values 1 | locus YER016W, strain bim1, hits give low values 0.997 | locus YER110C, hits give low values 1.01 | locus YER111C, strain swi4, hits give low values 0.993 | locus YER155C, strain BEM2 (second series), hits give low values 0.994 | locus YER155C, strain BEM2, hits give low values 0.992 | locus YER167W, strain BCK2, hits give low values 1.01 | locus YFR010W, strain ubp6, hits give low values 1.01 | locus YGL078C, strain dbp3, hits give low values 1.01 | locus YGL086W, strain mad1, hits give low values 1 | locus YGL167C, strain pmr1, hits give low values 0.997 | locus YGL173C, strain kem1, hits give low values 0.993 | locus YGL227W, strain vid30, hits give low values 0.993 | locus YGL240W, strain doc1, hits give low values 1 | locus YGL248W, strain PDE1, hits give low values 1.01 | locus YGL253W, strain hxk2, hits give low values 0.994 | locus YGR078C, strain PAC10, hits give low values 0.992 | locus YGR135W, strain pre9, hits give low values 0.996 | locus YGR229C, strain SMI1, hits give low values 0.99 | locus YGR252W, strain gcn5, hits give low values 0.953 | locus YHR013C, strain ard1, hits give low values 0.974 | locus YHR027C, strain rpn1, hits give low values 0.992 | locus YHR030C, strain SLT2, hits give low values 1.01 and 1.04 | locus YHR079C, strain IRE1 (second series), hits give low values 1.02 | locus YHR079C, strain IRE1, hits give low values 1.05 | locus YHR094C, strain hxt1, hits give low values 1.01 | locus YHR129C, strain ARP1, hits give low values 1.02 | locus YHR142W, strain chs7, hits give low values 0.995 | locus YHR200W, strain rpn10, hits give low values 1 | locus YIL066C, strain RNR3, hits give low values 1 | locus YIL073C, strain SPO22, hits give low values 0.997 | locus YIL125W, strain kgd1, hits give low values 1.01 | locus YIR030C, strain dcg1, hits give low values 1.02 | locus YJL092W, strain hpr5, hits give low values 0.999 | locus YJL095W, strain BCK1 (second series), hits give low values 1 | locus YJL095W, strain BCK1, hits give low values 1.02 | locus YJL115W, strain asf1, hits give low values 0.995 | locus YJL129C, strain trk1, hits give low values 0.992 | locus YJL134W, strain LCB3, hits give low values 1 | locus YJL154C, strain vps35, hits give low values 0.997 | locus YJL164C, strain tpk1, hits give low values 0.991 | locus YJL166W, strain qcr8, hits give low values 0.994 | locus YJL168C, strain set2, hits give low values 1.01 | locus YJL187C, strain SWE1 (second series), hits give low values 1.01 | locus YJL187C, strain SWE1, hits give low values 0.999 | locus YJR043C, strain POL32, hits give low values 1.01 | locus YJR066W, strain TOR1, hits give low values 0.976

Source: PubChem BioAssay AID1159580 (chemical genetic matrix, 2015)
